Pf growth 48h – P. falciparum growth inhibition at 48 hours (one generation); P. falciparum luciferase growth in erythrocytes, 48 h; Potency, µM (series often up to 28.7 µM), inactives show at the top dose activity change, negative = inhibition, actives largely listed as inhibitors; AID 504832; 5.9% of 310,000 active; further: potency means the concentration at half of the fitted maximal effect; on the % scale 0 is the no-effect control and ±100 the full control effect
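Compounds are pin-transferred into medium, infected erythrocytes (2% hematocrit, 0.1% parasitemia final) are added, and plates sit one parasite generation at 37 C in 5% CO2. Detection reagent is then added and luminescence measured.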
Pf growth 96h – P. falciparum growth inhibition at 96 hours. P. falciparum luciferase reporter growth, 96 h. Potency, µM (top dose mostly 28.7 µM), for the others: at the highest dose activity change, negative = inhibition, hits mostly inhibitors. 6.9% of 320,000 active. AID 504834; further: potency means the concentration at half of the fitted maximal effect; on the % scale 0 is the no-effect control and ±100 the full control effect
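Two parasite generations (96 h, 37 C, 5% CO2) of compound exposure in infected erythrocytes (0.05% parasitemia, 2% hematocrit). Luciferase-reporter P. falciparum; decreased luminescence indicates inhibited growth, aimed at apicoplast-acting delayed death.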
HCV inh – HCV inhibition | AID 651820 | Potency, µM (highest dose often 41.8 µM), inactives show top-dose activity change, negative = inhibition, most hits filed as inhibitors | Huh7.5.1 HCVcc-Cre infection, luciferase reporter, 44 h | 3.4% of 340,000 active; further: potency means the concentration at half of the fitted maximal effect; on the % scale 0 is the no-effect control and ±100 the full control effect
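1,000 cells/well; 4 h culture; + compound; + HCVcc-Cre (~0.5 moi); 44 h; luciferase substrate, RT 15 min; read 15 sec.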
AMA1-RON2 inh – AMA1-RON2 (P. falciparum) interaction inhibition; 0.2% of 360,000 active; Potency, µM (titrated, usually from 58.2 µM), for inactives: top-dose activity change, negative = inhibition, hits mostly inhibitors; AlphaScreen AMA1-biotinylated RON2 peptide binding;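 further: potency means the concentration at half of the fitted maximal effect; 0% = vehicle wells and -100% = peptide control; nearly all actives have a fitted effect of over 45% in size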
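AMA1 (3D7) with his tag at 25 nM final met compounds first, then biotinylated RON2 peptide at 25 nM; detection used donor plus acceptor beads, 10 µg/mL apiece, read by AlphaScreen after 30 min at room temperature.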
NS1 inh – blocks influenza NS1 protein function; 0.4% of 270,000 active; Potency, µM (titrated, usually from 46.1 µM), for inactives: at the highest dose activity, positive = more growth; AID 2326; calls by dose curve; further: potency means the concentration at half of the fitted maximal effect; actives are rising curves; nearly all actives have a fitted effect of over 50% in size
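A cell-based growth assay was used: compounds that relieve NS1-induced slow growth of budding yeast raise OD600. Assay medium was yeast nitrogen base with ammonium sulphate and -URA supplement, pH 6.0, with 2% galactose.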
SARS PLpro yeast – SARS-CoV PLP inhibition in yeast | S. cerevisiae expressing SARS-CoV PLpro, growth rescue | Potency, µM (series often up to 32.9 µM), for inactives: at the highest dose activity, positive = growth rescue, most hits filed as activators | 0.19% of 330,000 active; calls by dose curve; further: potency means the concentration at half of the fitted maximal effect; 0% is about no effect; nearly all actives have a fitted effect of over 55% in size
Flu NS1 inh – influenza NS1 function inhibition validation | shares compounds with NS1 inh | influenza NS1 function cell assay, 15-point titration | activity change, negative = inhibition, % at 32.9 µM | 1,400 tested, under 10 active | AID 492980; calls by dose curve; further: 0% is about no effect
Flu PR8 replic – influenza virus titer reduction, NS1 project | shares compounds with NS1 inh | MDCK infected influenza A/PR/8/34, virus titer TCID50; stronger effect = lower value | virus titer (log TCID50), log10 TCID50 at 5 µM | 30% of 95 active | AID 504647; call rule not given here
Numbers without * were called inactive; ? = inconclusive; / = no result shown; [ ] = dose if it differs, or a comment. Most compounds without a hit are left out; they make up all but 12% or so of the library. Unless noted, the call rests on the fitted dose curve; in most records, active means well fitted curve in the direction sought with a large enough effect; inconclusive means small, poorly fitted or top-dose-only effect, or another doubt; inactive means no such curve, though single readings can be large; an effect the other way counts as inactive or inconclusive.

SMILES | Pf growth 48h | Pf growth 96h | HCV inh | AMA1-RON2 inh | NS1 inh | SARS PLpro yeast | Flu NS1 inh | others
CN(C)C(CNC(=O)c1cc(Br)ccc1Cl)c1ccco1 (stereo unspecified) | 10% | -15% | 5% | -12% | 2µM* | 9% | -15
CN(C)c1ccc(Cl)cc1N | -35%[1.15 µM] | -19% | 6% | 7% | 4% | 0% | /
COc1cc(C(N)=O)cc(Cl)c1OCc1ccccc1 | 10% | 6% | -6% | 2% | -30% | 0% | /
Cc1ccc(-n2nnnc2SCC(=O)c2cc(C)n(-c3cc(C)on3)c2C)c(C)c1 | ? | -30% | ? | -6% | ? | 11% | -15
COc1cccc(/C=N/NC(=O)c2nc(-c3ccccc3)cc(-c3ccccc3)n2)c1 | 10µM* | 7% | 1% | -2% | ? | 6% | -26
O=C(CSc1nc2ccccc2s1)NCc1cc([N+](=O)[O-])ccc1O | 7% | ? | 4% | 2% | / | 3% | /
COc1ccccc1-n1cc(-c2ccccc2)c2c(=S)nc[nH]c21 | 13µM* | ? | 5% | -5% | 14µM* | 12% | -21
Cc1ccc(Cn2nnc3c(=O)[nH]c(C4CCN(S(=O)(=O)c5ccc(F)cc5)CC4)nc32)cc1 | -5% | / | 18% | -4% | 13µM* | 19% | 4
CC(Oc1ccc(F)cc1)C(=O)Nc1cc(S(=O)(=O)N2CCCCC2)ccc1N1CCN(C)CC1 (stereo unspecified) | / | / | -21% | -1% | / | / | /
COc1ccccc1CNC(=O)c1ccc(N2CCOCC2)c([N+](=O)[O-])c1 | 12% | ? | ? | 7% | / | 0% | /
COc1cc(Cl)ccc1OCc1cc(C(=O)N2CCCCC2c2cccnc2)no1 (stereo unspecified) | ? | ? | 1% | 1% | 3.2µM* | -48% | ?
CC(=O)c1ccc(NS(=O)(=O)c2cccc(C(=O)Nc3ccccc3C(=O)O)c2)cc1 | 27% | 22% | 10% | -1% | 13µM* | 6% | 31
COCc1c(C(=O)OCc2nc3ccsc3c(=O)[nH]2)oc2ccccc12 | 0% | -6% | 3% | 13% | / | 1% | /
Cc1ccc(NC(=O)NNC(=O)Cn2nc(-c3ccccc3)c(-c3ccccc3)c(C#N)c2=O)cc1 | ? | ? | -17% | -1% | ? | -1% | -37
Cc1cccc(N2C(=O)NC(=O)C3(Cc4cc(C)ccc4N(C)C3)C2=O)c1 (stereo unspecified) | 7% | 6% | 7% | 3% | 4.5µM* | 3% | 13
CC1(C)C2CCC1(C)C(OCCNCCOC(=O)Nc1ccccc1)C2 (stereo unspecified) | ? | -15% | 2% | -14% | ? | -1% | /
OCC1(Cc2cccc(C(F)(F)F)c2)CCN(Cc2cc3ccccc3o2)CC1 | ? | -21% | -26% | ? | -2% | -2% | /
COc1ccc2c(c1)C(c1ccccc1)=NNC(c1ccco1)=N2 | ? | ? | 12% | 18% | ? | -8% | -15
COc1ccccc1NS(=O)(=O)c1ccc(C)c(NC(=O)c2ccc(S(=O)(=O)N3CCCCCC3)cc2)c1 | ? | ? | 7.9µM* | 0% | 20µM* | ? | 7
Cc1cccc(NC(=O)CSCC(=O)NNC(=O)c2ccoc2C)c1 | 7% | -8% | 34% | 23% | 6% | 9% | /
CCOC(=O)C1=C(COC(=O)c2ccc(OC)c(OC)c2OC)NC(=O)NC1C (stereo unspecified) | 38% | 59% | ? | -2% | / | 1% | /
Cc1cccc(NC(=O)c2cc(NC(=O)c3ccccc3)ccc2N2CCCCC2)c1 | / | -4% | ? | -6% | ? | -2% | 2 | Flu PR8 replic=8.5
CCC(C(=O)NCCN1CCN(C)CC1)n1c(C)c2cnn(-c3ccccc3)c(=O)c2c1C (stereo unspecified) | ? | ? | 16% | -1% | ? | -3% | 0
Cn1c(N)c(C(=O)CSc2nnnn2-c2ccccc2)c(=O)n(C)c1=O | ? | 3% | 13% | 0% | 6% | 0% | /
Cc1ccc(N(CC(=O)N/N=C/c2ccco2)S(=O)(=O)c2ccccc2)cc1 | ? | ? | 12% | 8% | 11µM* | 1% | -19 | Flu PR8 replic=7.7
SMILES | Pf growth 48h | Pf growth 96h | HCV inh | AMA1-RON2 inh | NS1 inh | SARS PLpro yeast | Flu NS1 inh | others
Cc1ccc(N(C)C(=O)CN(C)S(=O)(=O)c2ccc3c(c2)n(C)c(=O)c(=O)n3C)cc1 | ? | ? | 11% | -4% | 0% | 0% | /
O=C(NNC(=S)NC1CCCCC1)c1cccs1 | 63% | 6% | -16% | 30% | 2.5µM* | ? | 11
CC(C)(C)c1oc(C(=O)O)cc1CN1CCOCC1 | -2% | 67% | 0% | -5% | 4% | 1% | /
CCOc1cc(/C=C2\C(=O)NC(=O)N(CCc3ccc(F)cc3)C2=O)ccc1O | 19% | -10% | 20% | -6% | 0.35µM* | 0% | 30
O=c1[nH]cnc(O)c1C(c1ccc([N+](=O)[O-])cc1)c1c(O)nc[nH]c1=O | 29% | 0% | 20% | -21% | 3% | 6% | /
COC(=O)CCCNC(=O)CN1CC(c2ccccc2)CC1=O (stereo unspecified) | 11% | 7% | 3% | 12% | ? | 2% | 5
Cc1cc(C)cc(NS(=O)(=O)c2ccc3[nH]cc(C(=O)N4CCc5ccccc54)c(=O)c3c2)c1 | -7% | ? | -3% | -2%[2.32 µM] | 22µM* | -5% | 11
O=C(N/N=C/c1ccc(N2CCOCC2)s1)c1ccc(NS(=O)(=O)c2cccs2)cc1 | ? | -16% | -2% | 83% | 10µM* | 0% | 36
NC[C@@H](Cc1ccccc1)P(=O)(O)O | / | / | / | / | 1% | / | /
CCC(c1nnnn1Cc1ccccc1)N(Cc1ccco1)Cc1cc2cc(OC)ccc2[nH]c1=O (stereo unspecified) | ? | -9% | -72% | -6% | -48% | 0% | /
Cc1[nH]c2ccccc2c1-c1csc(N)n1 | 1% | 175% | 1% | 6% | 22% | 2% | /
CCC(C)c1ccccc1N1CC(C(=O)N(C)CC(=O)Nc2cccc(F)c2)CC1=O (stereo unspecified) | ? | ? | ? | 10% | / | -4% | /
O=C(O)c1ccc(-c2sc(Nc3ccccc3)n[n+]2-c2ccc(F)cc2)cc1 | 21% | 30% | 19% | -2% | -6% | -2% | /
Cc1cc(C(=O)CN2CCN(CC(=O)Nc3cccc(F)c3)CC2)c(C)n1C1CC1 | ? | 0% | 1% | 20%[11.6 µM] | / | 3% | /

Bioassay records: PubChem, National Center for Advancing Translational Sciences (NCATS)
